In PubChem BioAssay (NCI):
About 79,000 compounds went through this panel and 15% of them were active in at least one assay; those are over-represented in the sample as a whole. Active and inactive are the calls of the source. Rule as the data show it: active = growth inhibition above about 70%; inactive = the rest.

Key:
[1] = NCI Yeast Anticancer Drug Screen. Data for the rad50 strain (AID 155);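 also: 0% = growth of vehicle-only cultures of the same strain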; conditions: S. cerevisiae rad50 strain growth inhibition; at 50.0 µM; active compounds read high
Summary of the method: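 Inhibition values express reduced yeast growth in compound-treated cultures relative to vehicle-treated controls.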

[2] = NCI Yeast Anticancer Drug Screen. Data for the mec2-1 strain (AID 157); conditions: S. cerevisiae mec2-1 strain, at 50.0 µM, active compounds read high
Summary of the method: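 Readout is yeast growth inhibition, normalised to vehicle-treated controls, in the mec2-1 strain exposed to compound.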

[3] = NCI Yeast Anticancer Drug Screen. Data for the sgs1 mgt1 strain (AID 161);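 also: 0% = growth of cultures given vehicle only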; conditions: S. cerevisiae sgs1 mgt1 strain, at 50.0 µM, active compounds read high
Summary of the method: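 Growth of a repair-deficient yeast mutant was monitored after compound treatment and expressed as inhibition relative to vehicle-treated cultures.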

[4] = NCI Yeast Anticancer Drug Screen. Data for the cln2 rad14 strain (AID 165);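 also: 0% = growth equal to vehicle treated cultures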; conditions: S. cerevisiae cln2 rad14 strain, at 50.0 µM, active compounds read high
Summary of the method: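 Relative to vehicle controls, growth inhibition of compound-treated cln2 rad14 yeast was recorded.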

[5] = NCI Yeast Anticancer Drug Screen. Data for the bub3 strain (AID 167); conditions: S. cerevisiae bub3 mutant strain, at 50.0 µM, active compounds read high
Summary of the method: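 Steps: expose the mutant yeast strain to compound; grow alongside vehicle-treated cultures; measure growth; express inhibition against the vehicle cultures.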

[6] = NCI Yeast Anticancer Drug Screen. Data for the mlh1 rad18 strain (AID 175); conditions: S. cerevisiae mlh1 rad18 strain growth inhibition; at 50.0 µM; active compounds read high
Summary of the method: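 Test agents were incubated with a yeast strain of defined genotype (DNA damage repair defect). Inhibition of growth was derived by comparison with vehicle-exposed cultures.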

Measured: growth inhibition

[N-]=[N+]=NC[C@H]1OCO[C@H](CN=[N+]=[N-])[C@H]2OCCOCCOc3ccccc3OCCOCCO[C@@H]21
inactive: [1] -13.2% | [2] -9.65% | [3] -11.6% | [4] -15.6% | [5] -30.9% | [6] -18.1%

Cc1ccc(C(=N)c2ccccc2Cc2ccccc2)cc1C
inactive: [1] -11.7% | [2] -2.45% | [3] -15.1% | [4] -12.2% | [5] 7.9% | [6] -27.9%

C/C(=N\NC(=O)c1ccncc1)c1ccccc1Cl
inactive: [1] -23.3% | [2] -23.9% | [3] -16.1% | [4] -13.3% | [5] -75.8% | [6] -17.4%

COC(=O)C(=O)c1c2ccccc2n2ccc3c4ccccc4[nH]c3c12
inactive: [1] 25.9% | [2] 8.9% | [3] -5.75% | [4] 10.1% | [5] 9.6% | [6] 10.5%

CC(=O)CSc1cc(C)c2ccccc2n1
inactive: [1] -6.6% | [2] -7.35% | [3] -11.1% | [4] -10.8% | [5] -13.1% | [6] 1.05%

CN(C)c1ccc(C=Nc2cc(S(=O)(=O)O)cc3cc(S(=O)(=O)O)cc(O)c23)cc1
inactive: [1] -22.9% | [2] -9.7% | [3] -14.7% | [4] 31.6% | [5] 12.4% | [6] 8.85%

Cc1ccc(N(C)S(=O)(=O)c2ccc([N+](=O)[O-])cc2)cc1
inactive: [1] 8.4% | [2] -2.65% | [3] 29.1% | [4] 21.1% | [5] 42.1% | [6] 26.2%

COc1cc(C=Nc2ccc(N3CCOCC3)cc2)ccc1O
inactive: [1] -1.1% | [2] -3.45% | [3] -8.45% | [4] -18.6% | [5] 12.6% | [6] -1.25%

CCOC(=O)/C(C#N)=C\C1(C)CCC(C)=CO1 (stereo unspecified)
inactive: [1] -1.8% | [2] -8.65% | [3] -7.9% | [4] -31.6% | [5] -4.85% | [6] -3.25%

CC(=O)O[C@]1(C(C)=O)CC[C@H]2[C@@H]3C[C@H](C)C4=CC(=O)C=C[C@]4(C)[C@@]3(F)[C@@H](O)C[C@@]21C
inactive: [1] 3.25% | [2] -35.4% | [3] -10.9% | [4] -15.4% | [5] -16.9% | [6] 20.8%

O=C(O)C1CCCCN1/N=C/c1ccccc1 (stereo unspecified)
inactive: [1] 15.8% | [2] 6.8% | [3] -1.65% | [4] -13.6% | [5] -30.8% | [6] 21.9%

C/C=C(\C)C(C#N)(CCCC)C(=O)OCC (stereo unspecified)
inactive: [1] 0.3% | [2] -17.2% | [3] -6.35% | [4] -14.7% | [5] -25.4% | [6] -24.2%

O=C(Nc1ccc(C(F)(F)F)cc1[N+](=O)[O-])C(=O)C1NC(=S)NC1=O (stereo unspecified)
inactive: [1] 30.6% | [2] 12.1% | [3] 24.9% | [4] 25.4% | [5] 7.35% | [6] 27.6%

CN1CCc2ccccc2C1Cc1cc(OCc2ccccc2)ccc1N (stereo unspecified)
inactive: [1] 36.2% | [2] 1.25% | [3] 23.6% | [4] 30.6% | [5] 14.8% | [6] 22.1%

C(=NCc1ccccc1)c1ccccc1-c1ccccc1C=NCc1ccccc1
active: [1] 98% | [2] 98.7% | [3] 98.8% | [4] 91.8% | [5] 97.2% | [6] 98.1%

C[n+]1nc([O-])oc1-c1ccccc1
inactive: [1] 4.5% | [2] 3.05% | [3] 11.4% | [4] -3.65% | [5] -4.6% | [6] 6.3%

C/C=C/c1ccc(OCC)c(OC)c1
inactive: [1] 24.4% | [2] 6.25% | [3] 12.3% | [4] -8.8% | [5] -17.2% | [6] 16.3%

O=C1C/C(=C\c2ccccc2O)C(=O)c2ccccc21
active: [3] 83.4% | [6] 82.8%
inactive: [1] 66.3% | [2] 61.1% | [4] 57.8% | [5] 54.8%

COC(=O)C12c3ccccc3C(c3ccccc31)c1c(N=O)ccc(NO)c12
active: [1] 99.2% | [2] 99.3% | [3] 99.1% | [4] 98.7% | [5] 99% | [6] 99%

CCc1c(C)c(C)c(C)c(C)c1C(C)=O
inactive: [1] -5% | [2] -22.4% | [3] -7.35% | [4] 20.1% | [5] 6.4% | [6] -26.6%

COc1ccc(C2C(Cl)C(=O)N2NC(=O)c2ccc(NC(C)=O)cc2)cc1 (stereo unspecified)
inactive: [1] -47.9% | [2] -20.8% | [3] -49.9% | [4] -9.35% | [5] -50% | [6] -54%

COc1ccc(-c2cc(-c3ccccc3)nc(/N=C\c3ccccc3)n2)c(O)c1
inactive: [1] -10.7% | [2] -20.4% | [3] -15.5% | [4] -17.9% | [5] -34.7% | [6] -51.2%

O=C1OC(c2ccccc2)=N/C1=C/c1c(-c2ccccc2)c(-c2ccccc2)c2n1CCC2
inactive: [1] 21.9% | [2] 9.75% | [3] 3.05% | [4] 25.5% | [5] -4.45% | [6] 18.6%

CCCCC(O)C(=O)NCCC(=O)c1ccccc1 (stereo unspecified)
inactive: [1] -7.1% | [2] 5.95% | [3] 3.45% | [4] 22.9% | [5] 14.1% | [6] 20.4%

O=C1C2CSCN2C(=O)C2CSCN12 (stereo unspecified)
inactive: [1] 5% | [2] 4.45% | [3] 5.7% | [4] 12.1% | [5] 8.8% | [6] 4.5%

c1ccc(CNCCN(Cc2ccccc2)Cc2ccccc2)cc1
inactive: [1] 31.6% | [2] -1.8% | [3] 36.4% | [4] -11.8% | [5] 30.4% | [6] 25.7%

CN(C)c1ccc(/C=C/C(=O)/C=C/c2ccc(N(C)C)cc2)cc1
inactive: [1] -13.5% | [2] -2% | [3] -13.8% | [4] 7.6% | [5] -12.2% | [6] -8.9%

CN1CSCC1C(=O)O (stereo unspecified)
inactive: [1] 13% | [2] -3.25% | [3] -8.45% | [4] -39.4% | [5] -9.1% | [6] 11.8%

Cc1ccc(S(=O)C(C)C(Cl)c2ccccc2)cc1 (stereo unspecified)
inactive: [1] -3.6% | [2] 0.2% | [3] 5.6% | [4] 16.9% | [5] 11.7% | [6] 6.9%

CCC(=O)NC1CCCCC1
inactive: [1] 8.6% | [2] 3.5% | [3] 19.2% | [4] -15.3% | [5] -13.9% | [6] 1.4%

CC1(C)OC2C(=O)O[C@H](CO)C2O1 (stereo partly specified)
inactive: [1] -2.7% | [2] 9.5% | [3] -2.9% | [4] 24.6% | [5] 7.3% | [6] 16.4%

CCN(CC)CCCNc1ccc(-c2cc(OC)cc3cccnc23)cc1
inactive: [1] -5.95% | [2] -17.1% | [3] -0.05% | [4] -14.1% | [5] 6% | [6] 4.4%

[Br][Pt+2][Br].[NH-]c1cccc(F)c1.[NH-]c1cccc(F)c1
inactive: [1] 50.9% | [2] 11.4% | [3] 39.4% | [4] 6.4% | [5] 5.65% | [6] 46.3%

O=NNc1ccc(SSc2ccc(NN=O)cc2)cc1
inactive: [1] 39.8% | [2] 9.5% | [3] 22.9% | [4] 44.9% | [5] 8.05% | [6] 31.1%

COc1ccc2nccc(CO)c2c1
inactive: [1] 4.95% | [2] -3.4% | [3] -0.8% | [4] -33.2% | [5] 5.7% | [6] 0.75%

CC(=O)c1cc2c(Br)cccc2oc1=O
inactive: [1] -38% | [2] -42.4% | [3] -32.5% | [4] -3.3% | [5] -42.9% | [6] -36.2%
